The values that follow come from paper PMC11062922 (Nature Chemical Biology, 2023).

What all share (parameters): species or system human, MV4-11 + K-562 + COLO205 + SK-N-BE2 + OVCAR-8
In one assay the test system is AXL. The following applies: read-out: apparent Kd; compound concentrations:100 nM and 1000 nM (sheet 'Samples'); n = 1.
The test system of a further assay is EIF2AK1. The following applies: read-out: apparent Kd, n = 1.
The test system of another assay is BUB1. The settings on record: read-out: apparent Kd, compound concentrations: 100 nM and 1000 nM (sheet 'Samples'), n = 1.
Another assay has as its system MAPK11. The following applies: read-out: apparent Kd; compound concentrations: 100 nM and 1000 nM (sheet 'Samples'), CATDS: 0.164145076514569; n = 1.
Another assay has as its system MAPK14. The settings on record: read-out: apparent Kd, compound concentrations: 100 nM and 1000 nM (sheet 'Samples'), n = 1.
The subject of another assay is MAPKAPK2. The settings on record: read-out: apparent Kd, compound concentrations: 100 nM and 1000 nM (sheet 'Samples'), n = 1.
For the next assay, the system named is PIK3CD. The settings on record: read-out: apparent Kd; compound concentrations: 100 nM and 1000 nM (sheet 'Samples'), CATDS: 0.38142915880681; n = 1.
In another assay the test system is AURKB. The settings on record: read-out: apparent Kd, compound concentrations: 100 nM and 1000 nM (sheet 'Samples'), n = 1.
The subject of another assay is STK3. The settings on record: read-out: apparent Kd; compound concentrations: 100 nM and 1000 nM (sheet 'Samples'), CATDS: 0.22390025297111801; n = 1.
Another assay has as its system STK4. The following applies: read-out: apparent Kd; compound concentrations: 100 nM and 1000 nM (sheet 'Samples'), CATDS: 0.27956924002989397; n = 1.
A further assay concerns BMP2K. The settings on record: read-out: apparent Kd; compound concentrations: 100 nM and 1000 nM (sheet 'Samples'), CATDS: 7.6838434423815494E-2; n = 1.
A further assay relates to CDKL5. The settings on record: read-out: apparent Kd; compound concentrations: 100 nM and 1000 nM (sheet 'Samples'), CATDS: 7.5707148377712405E-2; n = 1.
In a further assay the test system is FLT3. The settings on record: read-out: apparent Kd; compound concentrations: 100 nM and 1000 nM (sheet 'Samples'), CATDS: 9.6631146746451402E-2; n = 1.
Another assay deals with GSK3A. The following applies: read-out: apparent Kd; compound concentrations: 100 nM and 1000 nM (sheet 'Samples'), CATDS: 8.1333822841740205E-2; n = 1.
Another assay relates to GSK3B. The following applies: read-out: apparent Kd; compound concentrations: 100 nM and 1000 nM (sheet 'Samples'), CATDS: 7.5519353695847294E-2; n = 1.
The next assay deals with HSPE1. The following applies: read-out: apparent Kd; compound concentrations: 100 nM and 1000 nM (sheet 'Samples'), CATDS: 0.31901289007405398; n = 1.
A further assay deals with ICK. The settings on record: read-out: apparent Kd; compound concentrations: 100 nM and 1000 nM (sheet 'Samples'), CATDS: 5.8957301425707501E-2; n = 1.
The next assay concerns JAK1. The settings on record: read-out: apparent Kd; compound concentrations: 100 nM and 1000 nM (sheet 'Samples'), CATDS: 9.4979881318968506E-2; n = 1.
The next assay has as its system MAPK9. The settings on record: read-out: apparent Kd, compound concentrations: 100 nM and 1000 nM (sheet 'Samples'), n = 1.
For another assay, the system named is NUAK1. The settings on record: read-out: apparent Kd; compound concentrations: 100 nM and 1000 nM (sheet 'Samples'), CATDS: 6.5408557388510299E-2; n = 1.
Another assay has as its system PGK1. The settings on record: read-out: apparent Kd; compound concentrations: 100 nM and 1000 nM (sheet 'Samples'), CATDS: 0.33349072490792903; n = 1.
For another assay, the system named is PKM. The settings on record: read-out: apparent Kd; compound concentrations: 100 nM and 1000 nM (sheet 'Samples'), CATDS: 6.2556323198701705E-2; n = 1.
A further assay has as its system ERBB3. The settings on record: read-out: apparent Kd; compound concentrations:100 nM and 1000 nM (sheet 'Samples'); n = 1.
Another assay has as its system MAP3K1. The settings on record: read-out: apparent Kd; compound concentrations:100 nM and 1000 nM (sheet 'Samples'); n = 1.
The next assay has as its system RET. The settings on record: read-out: apparent Kd; compound concentrations:100 nM and 1000 nM (sheet 'Samples'); n = 1.
Another assay concerns ZAK. The following applies: read-out: apparent Kd; compound concentrations:100 nM and 1000 nM (sheet 'Samples'); n = 1.
Another assay concerns CIT. The settings on record: read-out: apparent Kd; compound concentrations: 100 nM and 1000 nM (sheet 'Samples'), CATDS: 0.144210490801775; n = 1.
The next assay concerns CSNK1D. The following applies: read-out: apparent Kd; compound concentrations: 100 nM and 1000 nM (sheet 'Samples'), CATDS: 0.10890792541592099; n = 1.
For a further assay, the system named is GAK. The settings on record: read-out: apparent Kd; compound concentrations: 100 nM and 1000 nM (sheet 'Samples'), CATDS: 0.122345585139645; n = 1.
For another assay, the system named is MAPK10. The following applies: read-out: apparent Kd; compound concentrations: 100 nM and 1000 nM (sheet 'Samples'), CATDS: 0.135593379838652; n = 1.

Where two headings read alike, the source gives them in different places.

For the molecule `Cc1cccc(CC(=O)N2CCc3c2ccc(-c2cn(C)c4ncnc(N)c24)c3F)n1` [GSK2656157], the potency estimated from few doses in the assay with AXL is 503 nM; with EIF2AK1 (compound concentrations:100 nM and 1000 nM (sheet 'Samples')), 751 nM.
Take `Cc1cc(N2CCC(NS(=O)(=O)c3ccc(F)cc3)CC2)nc(Nc2cccc(C#N)c2)n1.O=C(O)C(F)(F)F` [GSK1653537A]: the potency estimated from few doses in the assay with BUB1 (CATDS: 0.134254488051117) was 1700 nM; in the assay on MAPK11 it was 822 nM; in the assay on MAPK14 (CATDS: 0.28659928881312002) it was 232 nM; in the assay with MAPKAPK2 (CATDS: 0.18697262000238801), 573 nM; in the assay with PIK3CD, 144 nM.
In the case of `COc1cccc(CC(=O)N2CCc3cc(-c4cn(C)c5ncnc(N)c45)ccc32)c1` [GSK2608899A], the potency estimated from few doses in the assay on AURKB (CATDS: 0.23694703885971399) was 1340 nM; in the assay with EIF2AK1 (compound concentrations: 100 nM and 1000 nM (sheet 'Samples'), CATDS: 0.26763431459408499), 1050 nM; in the assay on STK3 it was 1510 nM; in the assay with STK4, 966 nM.
Take `Cc1ccc2c(c1)c(C1=C(c3cn(C)c4ccccc34)C(=O)NC1=O)cn2C` [RO0317510-000]: the potency estimated from few doses with BMP2K is 783 nM; in the assay with CDKL5, 815 nM; in the assay on FLT3 it was 449 nM; in the assay on GSK3A it was 676 nM; in the assay on GSK3B it was 820 nM; with HSPE1, 48.4 nM. The potency estimated from few doses in the assay on ICK was 1800 nM; in the assay with JAK1, 467 nM; with MAPK9 (CATDS: 5.8843363107673401E-2) it was 1810 nM; in the assay with NUAK1, 1250 nM; in the assay with PGK1, 45.2 nM; with PKM, 1450 nM.
For the molecule `Cl.O=C(Nc1ccc(Oc2ccc3[nH]c(NC(=O)c4ccco4)nc3c2)cc1)Nc1cc(C(F)(F)F)ccc1F` [GW683134A_KCGS], the potency estimated from few doses was 1640 nM in the assay with AXL; 1130 nM in the assay with ERBB3; 2000 nM in the assay with MAP3K1; 498 nM in the assay on RET; 2150 nM in the assay with ZAK.
For `Fc1ccc(-c2nn3c(OCC(F)(F)F)cccc3c2-c2ccncc2)cc1` [GW514784X], the potency estimated from few doses in the assay on BUB1 (CATDS: 0.17934012366879401) is 448 nM; in the assay on CIT it was 646 nM; with CSNK1D, 1160 nM; in the assay on GAK it was 890 nM; in the assay with MAPK10, 725 nM; in the assay on MAPK14 (CATDS: 0.115463865520786) it was 1010 nM. The potency estimated from few doses with MAPK9 (CATDS: 0.122740421728674) was 884 nM; with MAPKAPK2 (CATDS: 0.10049167184689101), 1420 nM.
Turning to `Cn1cc(-c2ccc3c(c2)CCN3C(=O)Cc2cc(F)cc(F)c2F)c2c(N)ncnc21` [GSK2634140A], the potency estimated from few doses in the assay on AURKB (CATDS: 0.49376947402656801) is 1300 nM; with EIF2AK1 (compound concentrations: 100 nM and 1000 nM (sheet 'Samples'), CATDS: 0.50638977254874895), 1240 nM.
